From PubChem BioAssay
“And” between values parts separate entries of the source, which are not always exact repeats. Identical values can stand only once.

Tests used:
[1] = tested on: Botulinum neurotoxin type F light chain protease (Clostridium botulinum); assay: Clostridium botulinum type F light chain protease inhibitors, microsphere substrate cleavage, validation (AID 588459); details: multiplex microsphere protease substrate cleavage assay, flow cytometry; at 10 µM; hits give high values
[2] = biological target: Botulinum neurotoxin type A (Clostridium botulinum) (UniProt P0DPI0); assay: BoNT/A light chain protease inhibitors, biochemical, multiplex microsphere flow cytometry, validation set (AID 588460); details: at 10 µM, hits give high values
[3] = biological target: Lethal factor (Bacillus anthracis) (UniProt P15917); assay: Bacillus anthracis lethal factor inhibition, microsphere flow cytometry protease assay, validation at 10 µM (AID 588461); details: multiplex microsphere protease cleavage assay, hits give high values

Measured: inhibition

Lethal factor (Bacillus anthracis), sequence (P15917 whole entry, looked up): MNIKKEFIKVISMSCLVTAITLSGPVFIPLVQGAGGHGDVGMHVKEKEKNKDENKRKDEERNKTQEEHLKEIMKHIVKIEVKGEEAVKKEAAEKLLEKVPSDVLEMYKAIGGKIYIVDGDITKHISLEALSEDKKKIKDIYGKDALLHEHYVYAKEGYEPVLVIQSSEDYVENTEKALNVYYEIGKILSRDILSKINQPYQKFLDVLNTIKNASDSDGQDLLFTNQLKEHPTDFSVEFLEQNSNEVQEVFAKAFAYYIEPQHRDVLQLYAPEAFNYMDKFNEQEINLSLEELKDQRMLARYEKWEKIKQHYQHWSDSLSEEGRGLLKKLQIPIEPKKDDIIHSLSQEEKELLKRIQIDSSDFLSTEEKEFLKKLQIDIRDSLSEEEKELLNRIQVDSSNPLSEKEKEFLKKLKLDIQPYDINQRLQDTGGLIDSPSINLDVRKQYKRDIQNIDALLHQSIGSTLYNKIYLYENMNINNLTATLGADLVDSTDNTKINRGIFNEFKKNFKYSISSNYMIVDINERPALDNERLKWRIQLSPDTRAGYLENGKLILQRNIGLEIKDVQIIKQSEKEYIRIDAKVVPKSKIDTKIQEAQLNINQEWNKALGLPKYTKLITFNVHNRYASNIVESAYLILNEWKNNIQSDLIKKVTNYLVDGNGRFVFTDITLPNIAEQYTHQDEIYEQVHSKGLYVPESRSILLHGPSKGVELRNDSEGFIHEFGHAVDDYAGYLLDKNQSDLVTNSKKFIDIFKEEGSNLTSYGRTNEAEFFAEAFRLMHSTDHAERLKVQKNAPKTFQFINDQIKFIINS
Botulinum neurotoxin type A (Clostridium botulinum), sequence (P0DPI0 whole entry, looked up): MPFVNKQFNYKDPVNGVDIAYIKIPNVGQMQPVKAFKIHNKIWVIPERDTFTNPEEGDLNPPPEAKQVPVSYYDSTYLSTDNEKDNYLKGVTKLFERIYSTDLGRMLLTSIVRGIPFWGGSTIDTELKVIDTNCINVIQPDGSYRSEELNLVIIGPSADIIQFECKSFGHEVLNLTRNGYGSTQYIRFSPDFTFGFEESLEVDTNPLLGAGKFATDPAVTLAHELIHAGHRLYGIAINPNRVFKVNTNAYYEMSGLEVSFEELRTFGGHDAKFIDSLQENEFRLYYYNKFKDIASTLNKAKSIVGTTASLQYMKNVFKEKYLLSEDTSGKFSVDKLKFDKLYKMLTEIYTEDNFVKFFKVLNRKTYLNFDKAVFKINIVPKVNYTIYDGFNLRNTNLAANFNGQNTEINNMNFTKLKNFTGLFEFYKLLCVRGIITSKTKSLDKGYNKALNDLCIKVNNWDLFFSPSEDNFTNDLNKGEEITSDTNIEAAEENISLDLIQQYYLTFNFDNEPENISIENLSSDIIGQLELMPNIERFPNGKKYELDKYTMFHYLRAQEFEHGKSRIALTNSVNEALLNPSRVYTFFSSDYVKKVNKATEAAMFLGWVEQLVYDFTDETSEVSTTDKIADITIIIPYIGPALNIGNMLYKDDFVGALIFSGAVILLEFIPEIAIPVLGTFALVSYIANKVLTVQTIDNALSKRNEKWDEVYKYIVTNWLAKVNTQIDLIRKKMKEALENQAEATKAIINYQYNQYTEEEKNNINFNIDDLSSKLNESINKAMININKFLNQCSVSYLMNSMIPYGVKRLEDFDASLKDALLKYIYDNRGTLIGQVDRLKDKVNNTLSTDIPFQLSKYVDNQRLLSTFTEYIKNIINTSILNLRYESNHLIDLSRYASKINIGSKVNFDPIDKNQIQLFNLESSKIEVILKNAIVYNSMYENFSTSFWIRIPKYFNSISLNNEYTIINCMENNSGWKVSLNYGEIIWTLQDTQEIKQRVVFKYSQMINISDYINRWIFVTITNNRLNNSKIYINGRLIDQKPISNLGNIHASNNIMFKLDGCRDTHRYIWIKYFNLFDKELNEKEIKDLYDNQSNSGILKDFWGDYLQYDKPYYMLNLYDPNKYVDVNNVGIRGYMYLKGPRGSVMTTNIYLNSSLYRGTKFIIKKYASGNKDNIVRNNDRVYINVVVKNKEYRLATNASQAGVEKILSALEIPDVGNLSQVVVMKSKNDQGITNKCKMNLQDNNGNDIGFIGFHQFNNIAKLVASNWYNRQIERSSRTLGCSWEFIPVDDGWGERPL

CC1(C)CC(c2csc(N)n2)CCO1 (configuration not stated)
inactive: [1] -0.4% | [2] -1% | [3] -8.4%

COc1ccc(C=O)c(OC)c1
inactive: [1] -0.3% | [2] -0.5% | [3] 0.2%

COc1ccc(C2NC(C(=O)O)Cc3c2[nH]c2ccccc32)cc1CN1CCN(c2ccc(F)cc2)CC1 (configuration not stated)
inactive: [1] 8.8% | [2] 0.4% | [3] 2.2%

CCc1ccc(CN(C)Cc2nc(Cc3ccccc3)no2)nc1
inactive: [1] 1.4% | [2] 0.5% | [3] 1.2%

CC(C)c1cc(=O)oc2c3c4c(cc12)CCCN4CCC3
inactive: [1] 4.4% | [2] 2% | [3] -13.8%

CCOC(=O)C1(CCCc2ccccc2)CCN(C2CCN(C(C)=O)CC2)CC1
inactive: [1] 0.1% | [2] 1.4% | [3] -6.4%

CCOc1ccc(CC2c3cc(OCC)c(OCC)cc3CCN2C(=O)CN2CCN(C)CC2)cc1OCC (configuration not stated)
inactive: [1] -5.9% | [2] -1.4% | [3] 7.9%

C[N+](C)(C)CCCC(=O)c1ccc2c(c1)OCO2
inactive: [1] -4% | [2] -1.8% | [3] -6%

O=C(CC1(O)C(=O)Nc2ccccc21)c1ccccc1O (configuration not stated)
inactive: [1] 0.6% | [2] -0.8% | [3] -1.4%

COc1ccc2c(CC(=O)NCC3CCC(C(=O)O)CC3)cc(=O)oc2c1 (configuration not stated)
inactive: [1] 1% | [2] -0.1% | [3] 3.6%

COc1ccc2nc(S(=O)Cc3ncc(C)c(OC)c3C)[nH]c2c1 (configuration not stated)
inactive: [1] 4.3% | [2] 1.7% | [3] 5%

COc1ccc(C(=O)CC2OC(=O)c3c2ccc(OC)c3OC)cc1 (configuration not stated)
inactive: [1] 0.2% | [2] 0.7% | [3] 3.4%

COc1cc(/C=C/C(=O)CC(=O)/C=C/c2ccc(O)c(OC)c2)ccc1O
inactive: [1] 12.2% | [2] 9.5% | [3] -0.9%

CC(C)Oc1ccc(C2CC(=O)N(c3ccc(C(=O)O)cc3)C2=O)cc1 (configuration not stated)
inactive: [1] 2.1% | [2] -0.7% | [3] -6.7%

CCOC(=O)C1C(=O)CC(C)(O)C(C(=O)OCC)C1/C=C/c1ccccc1 (configuration not stated)
inactive: [1] 1.1% | [2] 1% | [3] -1.4%

CC(C)=CC/C=C1\CCC(C(=O)O)C(C(=O)O)C1 (configuration not stated)
inactive: [1] -1.1% | [2] -1.6% | [3] -3.4%

CCNC(=O)c1c(N)sc2c1CCCCC2
inactive: [1] 0.9% | [2] -0.9% | [3] -5.1%

O=C(/C=C/c1ccc(F)cc1)NC(=S)N1CCCCC1c1cccnc1 (configuration not stated)
inactive: [1] 1% | [2] -0.6% | [3] -0.1%

C[C@@H]1CCC[C@H](C)N1NC(=O)c1ccc(Cl)c(S(N)(=O)=O)c1
inactive: [1] 1.2% | [2] -1.2% | [3] -0.8%

Cc1ccc2[nH]c3c(=O)n(CCc4cnc[nH]4)cnc3c2c1
inactive: [1] -6.6% | [2] -0.7% | [3] -10.5%

O=C(O)C1CSC(c2ccco2)N1 (configuration not stated)
inactive: [1] -2.3% | [2] -2.5% | [3] -0.8%

O=C1CC(c2ccc(OCCCCCOc3ccc(C4CC(=O)NC4=O)cc3)cc2)C(=O)N1 (configuration not stated)
inactive: [1] 2.5% | [2] 1.1% | [3] 2.1%

CC12CC(c3ccccc3O1)C(C(=O)N1CCOCC1)C(=O)N2 (configuration not stated)
inactive: [1] 2.8% | [2] 0% | [3] -4.8%

CCOC(=O)Nc1ccc2c(c1)N(C(=O)CCN1CCOCC1)c1ccccc1S2
inactive: [1] -1.6% | [2] -1.4% | [3] 0.2%

COC(=O)c1ccccc1NC(=O)NCc1ccccc1
inactive: [1] 2.7% | [2] 0.1% | [3] 0.8%

CCCCC(=O)O[C@]1(C(=O)CO)CC[C@H]2[C@@H]3CCC4=CC(=O)CC[C@]4(C)[C@H]3[C@@H](O)C[C@@]21C
inactive: [1] -3.5% | [2] -0.5% | [3] -2.1%

Nc1ccc(S(=O)(=O)NC(=O)c2ccccc2)cc1
inactive: [1] 1.2% | [2] 1.3% | [3] -2.7%

O=C(c1ccccc1F)c1cc2c(cc1[N+](=O)[O-])OCCO2
inactive: [1] 5.4% | [2] -0.4% | [3] 3.6%

CCc1c(C)c2ccc(OCC(=O)OC(C)C)c(C)c2oc1=O
inactive: [1] -1.9% | [2] -0.4% | [3] -1.3%

CCc1nc2ccccc2c(NC(=O)CN2CC(C)CC(C)C2)c1C (configuration not stated)
inactive: [1] -2% | [2] 0.8% | [3] 0.9%

NS(=O)(=O)c1ccc(CCNC(=O)C2CCCN2C(=O)OCc2ccccc2)cc1 (configuration not stated)
inactive: [1] 3.9% | [2] -0.7% | [3] 1.2%

CC1(C)O[C@@H]2C[C@H]3[C@@H]4C[C@H](F)C5=CC(=O)CC[C@]5(C)[C@H]4[C@@H](O)C[C@]3(C)[C@]2(C(=O)CO)O1
inactive: [1] 1.1% | [2] -0.8% | [3] 10.7%

CCC(=O)Oc1ccc(C(=O)Nc2ccc([N+](=O)[O-])cc2)cc1
inactive: [1] 2.3% | [2] -0.2% | [3] -3.6%

Cc1ccc2c(c1)c1c3n2CCCNC3CCC1 (configuration not stated)
inactive: [1] 9.2% | [2] 1.9% | [3] 0.5%

COc1cc2oc(-c3ccc(O)cc3)cc(=O)c2c(OC)c1O
inactive: [1] -1.9% | [2] -0.3% | [3] -2.3%

CCOc1ncnc2c1[nH]c1ccccc12
inactive: [1] 5.6% | [2] 0.5% | [3] -0.4%

COc1ccc(C(=O)/C=C/c2ccc(OC(=O)c3cc(OC)c(OC)c(OC)c3)cc2)cc1
inactive: [1] 2.9% | [2] 0.3% | [3] -5%

NC(=O)C1CCCNC1 (configuration not stated)
inactive: [1] 1.6% | [2] -0.4% | [3] 5.4%

O=S(=O)(CCc1nc2ccccc2[nH]1)c1ccc(Cl)cc1
inactive: [1] 3% | [2] -0.3% | [3] 3.5%

CC(C)Oc1cccc(C(=O)N2CCCC2)c1
inactive: [1] 2.3% | [2] -0.3% | [3] -5.2%

CCN(CC)CC(=O)Nc1c(C)cccc1C
inactive: [1] 2.8% and -0.5% | [2] 0.5% and -2.3% | [3] -6.6% and -3.8%

Clc1ccc2c(c1)C(N1CCNCC1)=Nc1ccccc1O2
inactive: [1] 3.1% | [2] 2.2% | [3] -6.2%

CC(C)C12CN3CC(C(C)C)(CN(C1)C3c1ccccc1)C2O (configuration not stated)
inactive: [1] 1.7% | [2] 1.2% | [3] 7%

COC(=O)c1cc(OC)c(OC)c(OC)c1[N+](=O)[O-]
inactive: [1] 1.9% | [2] 0.1% | [3] -0.2%
